This is an account of results in PubChem BioAssay AID651658 (Broad Institute, 2012).

Screen size: about 340,000 compounds; about 5,100 (1.5%) were called active.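 Rule for the calls: active = mean Tm shift, scaled 0 neutral to 100 positive control, at about 1.3% or above, every replicate too (limit read from the data); inconclusive = no clear call, values can overlap the other calls; inactive = the rest.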 The full list was thinned out, with actives kept by preference.

Chain of Fibroblast growth factor 22 (Homo sapiens) (Q9HCT0 whole entry, looked up): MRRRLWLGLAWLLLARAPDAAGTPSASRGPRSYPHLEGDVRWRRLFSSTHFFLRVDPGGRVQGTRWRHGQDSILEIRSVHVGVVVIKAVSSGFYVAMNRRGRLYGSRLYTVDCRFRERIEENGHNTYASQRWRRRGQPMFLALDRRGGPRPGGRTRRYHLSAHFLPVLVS

The assay addresses Fibroblast growth factor 22 (Homo sapiens) (UniProt Q9HCT0). Put plainly: binders of human FGF22 protein, primary screen, FGF22 synaptogenesis inhibitor project, biophysical, thermal shift, single point (AID 651658). The note with it: recombinant FGF22 thermal shift, SYPRO orange fluorescence; at 9.99 µM; stronger effect = higher value; percent of sucrose octasulfate shift, DMSO zero.
For `CC(C)NC(=O)N1[C@@H]2c3ccc(-c4ccc(F)cc4)c(=O)n3C[C@@H]2[C@@H](CO)[C@@H]1C(=O)N1CCOCC1`, the activity (Tm shift, normalised) was -0.32% (inactive). For `C/C=C/c1ccccc1[C@@H]1[C@@H](CO)N(C(=O)CN2CCOCC2)[C@H]1C#N` the value was -0.302% (inactive). For `Cc1noc(C)c1NC(=O)N(C)C[C@H]1OCCCC[C@@H](C)Oc2ccc(NC(=O)NC(C)C)cc2C(=O)N([C@H](C)CO)C[C@@H]1C` the value was 0.234% (inactive); for `COc1ccc(-n2c(C)cc(C(=O)COC(=O)c3cc(OC)c(OC)cc3NC(=O)c3cccs3)c2C)cc1`, 43.4% (active). Then `O=C(C1CCCC1)N1[C@H](CO)[C@@H]2c3ccccc3N(S(=O)(=O)c3ccccc3)C[C@@H]21`, with 0.581% (inactive); and `O=C(NCCc1ccccc1)c1c[nH]c2ccc(F)cc2c1=O`, with 0.52% (inactive).

`CN(C)C(=O)c1ccc(NC(=O)COC(=O)c2cc3c(s2)CCCCC3)cc1`: the activity (Tm shift, normalised) is 0.188% (inactive). Then `N#C/C(=C/c1ccc(N2CCCCC2)o1)C(=O)NCCc1c[nH]c2ccccc12`, with -0.174% (inactive); and `Cc1cccc(C)c1OCC(=O)NC(Cc1c[nH]c2ccccc12)C(=O)O` (centres undefined), with -0.152% (inactive). As for `COCCN(C(=O)C(C)C)c1nnc(-c2ccc(C(C)(C)C)cc2)s1`, the activity (Tm shift, normalised) is 1.53% (active). Consider `O=C(Nc1ccc(F)cc1)N1C[C@@H]2[C@H](c3ccccc31)[C@H](CO)N2Cc1ccccc1`, for which the activity (Tm shift, normalised) is -0.206% (inactive). For `O=C(N[C@H]1CC[C@@H](CCNS(=O)(=O)c2ccccc2)O[C@@H]1CO)c1cnccn1` the value was -0.268% (inactive); for `Cc1c(CCO)sc[n+]1CC(=O)OC12CC3CC(CC(C3)C1)C2`, 1.45% (active); for `Cc1ccc(S(=O)(=O)N2CCN(C(=O)COC(=O)c3c(C)noc3C)CC2)c(C)c1`, -0.319% (inactive). Then `CCCC#Cc1ccc2c(c1)O[C@@H](CN(C)C(=O)c1cccnc1)[C@H](C)CN([C@H](C)CO)S2(=O)=O`, with -0.014% (inactive); and `COc1ccc2c3c([nH]c2c1)[C@H](CO)N(Cc1ccccc1Cl)CC31CN(C(=O)C2CC2)C1`, with 0.006% (inactive). For `O=C(C[C@@H]1CC[C@@H](NC(=O)c2ccc3c(c2)OCO3)[C@H](CO)O1)NCc1ccc(Cl)cc1` the value was -0.267% (inactive); for `C[C@H](CO)N1C[C@H](C)[C@@H](CN(C)C(=O)C2CCCCC2)Oc2cc(C3=CCCC3)ccc2S1(=O)=O`, 0.195% (inactive). As for `CN1c2ccc(-c3cccc(C#N)c3)cc2[C@@H]2[C@@H](CCN2C(=O)C2CCC2)[C@@H]1CO`, the activity (Tm shift, normalised) was -0.466% (inactive). For the compound `Cc1ccc(NS(=O)(=O)c2ccc(C(=O)NCCCN3CCOCC3)cc2)cc1`, the activity (Tm shift, normalised) is -0.45% (inactive).

With `Oc1cccc2cc(-c3ccncc3)cnc12`, the activity (Tm shift, normalised) is 43.2% (active). On to `COc1ccc(OCCCn2cccc2/C=C2/C(=N)N3OC(C)=CC3=NC2=O)cc1`, for which the activity (Tm shift, normalised) is 43.6% (active). For `CN(C)C(=O)c1ccc(-c2ccc([C@@H]3[C@H](C#N)N(C(=O)C4CC4)[C@H]3CO)cc2)cc1` the value was 0.09% (inactive).

As for `Cc1cc(C)n(-c2nnc(N3CCN(c4ccccc4)CC3)nn2)n1`, the activity (Tm shift, normalised) was 0.536% (inactive). For `COc1ccc(-c2ccc([C@H]3[C@H]4CN(C(=O)c5ccc6c(c5)OCO6)CCCCN4[C@H]3CO)cc2)cc1` the value was 1.83% (active). For `C[C@H](CO)N1C[C@H](C)[C@@H](CN(C)S(=O)(=O)c2cn(C)cn2)Oc2ccc(N(C)C)cc2CC1=O` the value was 0.089% (inactive); for `O=C(NC1CCCCC1)N1CC2(C1)[C@H](c1ccccc1)[C@@H](CO)N2S(=O)(=O)Cc1ccccc1`, -0.24% (inactive); for `COc1ccccc1/C=C/CN1CCC(CO)(Cc2ccccc2)CC1`, 43.2% (active). Then `Cc1nc(SCc2ccc(F)cc2)c([N+](=O)[O-])[nH]1`, with -0.03% (inactive); and `COc1ccccc1C(=O)Nc1ccccc1C(=O)Nc1ccccc1`, with -0.098% (inactive); and `Clc1ccc(-c2cccc3nccn23)cc1`, with 0.174% (inactive).

Consider `C[C@H]1CN([C@@H](C)CO)C(=O)c2cc(-c3ccccc3)cnc2O[C@H]1CN(C)C(=O)C1CCOCC1`, for which the activity (Tm shift, normalised) was 0.036% (inactive). Then `COc1ccc2c3c([nH]c2c1)[C@@H](CO)N(C(=O)Nc1cccc(F)c1)CC31CCN(S(=O)(=O)c2ccccc2)CC1`, with -0.126% (inactive); and `C[C@@H]1CN([C@H](C)CO)C(=O)c2cc(N(C)C)ccc2O[C@@H]1CN(C)S(C)(=O)=O`, with -0.284% (inactive). For `O=C(NCC(F)(F)F)[C@H]1[C@H](CO)[C@H]2Cn3c(ccc(-c4ccncc4)c3=O)[C@H]2N1Cc1ccncc1` the value was -0.221% (inactive); for `CCn1c(C(C)C)n[nH]c1=S`, 43.3% (active); for `O=C(C[C@H]1C[C@@H]2c3cc(NC(=O)C4CCC4)ccc3O[C@@H]2[C@H](CO)O1)NCCN1CCCCC1`, 0.001% (inactive). For the compound `CC(C)NC(=O)N(C)C[C@H]1Oc2ccc(NC(=O)CCCCCC(=O)Nc3ccccc3N)cc2C(=O)N([C@@H](C)CO)C[C@@H]1C`, the activity (Tm shift, normalised) is -0.213% (inactive). Then `Cc1cc(C)cc(NC(=O)CSc2ccccc2)c1`, with 43.4% (active); and `COc1cccc(-c2ccc3c(c2)[C@H]2[C@H](CCN2C(=O)c2ccc(F)cc2)[C@@H](CO)N3)c1`, with -0.166% (inactive). For `O=C(C[C@H]1C=C[C@H](NC(=O)CC2CC2)[C@H](CO)O1)NCc1ccc(Cl)cc1` the value was -0.113% (inactive). Then `C[C@H](CO)N1C[C@H](C)[C@@H](CN(C)C(=O)C2CCOCC2)Oc2cc(-c3ccc(C(=O)N(C)C)cc3)ccc2S1(=O)=O`, with -0.068% (inactive); and `CCc1cc2cc(OC)ccc2nc1SCC(=O)Nc1cc(OC)c(OC)cc1C(=O)O`, with 43.1% (active); and `O=C(CC(c1ccccc1)c1ccccc1)NCC(O)c1ccc([N+](=O)[O-])cc1` (centres undefined), with -0.099% (inactive).

As for `O=S(=O)(c1cccs1)N1CCCc2nc(-c3ccc(Br)cc3)ccc21`, the activity (Tm shift, normalised) was 0.061% (inactive). Then `NS(=O)(=O)c1cccc(NC(=O)COC(=O)c2cc([N+](=O)[O-])ccc2N2CCCC2)c1`, with 1.34% (active); and `O=C(C[C@@H]1C[C@@H]2c3cc(NC(=O)Nc4ccc(C(F)(F)F)cc4)ccc3O[C@@H]2[C@@H](CO)O1)NCCc1ccccc1`, with 0.083% (inactive); and `C[C@@H]1CCCCO[C@@H](CN(C)C(=O)Nc2ccc(C(F)(F)F)cc2)[C@H](C)CN([C@@H](C)CO)C(=O)c2cc(N(C)C)ccc2O1`, with -1.45% (inactive). For `COc1ccc(CNC(=O)CN2C(=O)c3ccccc3S2(=O)=O)cc1` the value was 0.05% (inactive); for `C[C@H](CO)N1C[C@H](C)[C@@H](CN(C)S(=O)(=O)c2ccc(F)cc2)Oc2cc(C3=CCCC3)ccc2S1(=O)=O`, -0.123% (inactive); for `O=C(CSc1ccccc1F)NC1CCS(=O)(=O)C1` (centres undefined), 43% (active). Then `COc1ccc2c3c([nH]c2c1)[C@@H](CO)N(C(=O)Nc1ccc(F)cc1)CC31CN(S(C)(=O)=O)C1`, with -0.554% (inactive); and `OC[C@@H]1[C@H](c2ccc(Br)cc2)[C@@H]2CN(Cc3ccccn3)CCCCN12`, with 0.488% (inactive); and `COc1cccc(S(=O)(=O)N2[C@@H]3CNC[C@H]2C3c2ccc(-c3cccc(C(=O)N(C)C)c3)cc2)c1` (some centres undefined), with 0.014% (inactive).

As for `COc1ccc(CN(C)C[C@H]2OCCCC[C@@H](C)Oc3ccc(NS(=O)(=O)c4ccccc4)cc3C(=O)N([C@@H](C)CO)C[C@@H]2C)cc1`, the activity (Tm shift, normalised) was 0.068% (inactive). Then `COc1ccc(NC(=O)Nc2ccc3c(c2)C(=O)N([C@H](C)CO)C[C@@H](C)[C@H](CN(C)CC2CCCCC2)OCCCC[C@@H](C)O3)cc1`, with -0.629% (inactive). Then `COc1ccc(C(=O)COC(=O)COc2ccc(C)c(C)c2)cc1`, with 0.002% (inactive); and `COc1cc(C(=O)N2CCN(C/C=C/c3ccccc3)CC2)cc(OC)c1C`, with 0.444% (inactive). For `O=C(N[C@@H]1CC[C@@H](CCNS(=O)(=O)c2ccccc2Cl)O[C@@H]1CO)c1ccccc1`, the activity (Tm shift, normalised) was -0.098% (inactive). For `C=CCn1cc(-c2cccc(C(F)(F)F)c2)cc(C#N)c1=O` the value was 42.9% (active); for `O=[N+]([O-])c1ccc(NCCCO)c(C(F)(F)F)c1`, 0.215% (inactive). Consider `C[C@@H]1CN([C@H](C)CO)C(=O)c2cc(NC(=O)CCCCCC(=O)Nc3ccccc3N)ccc2O[C@H]1CN(C)Cc1ccncc1`, for which the activity (Tm shift, normalised) is -0.063% (inactive). For `COc1cccc(NC(=O)Nc2ccc(F)cc2)c1` the value was 45.2% (active); for `O=C(CCl)N(Cc1cccc([N+](=O)[O-])c1)c1cccc(Cl)c1`, 43.2% (active); for `Cc1oc(-c2ccccc2F)nc1CS(=O)CC(=O)NCCN1CCCCC1C` (centres undefined), -0.146% (inactive). For `COCc1cn(CC[C@H]2CC[C@H](NC(=O)Nc3ccc4c(c3)OCO4)[C@@H](CO)O2)nn1` the value was -0.239% (inactive); for `COc1ccc(S(=O)(=O)N[C@H]2CC[C@H](CCn3cc(C(C)C)nn3)O[C@@H]2CO)cc1`, 0.529% (inactive); for `NS(=O)(=O)c1ccc(NC(=O)COC(=O)c2c3c(nc4ccccc24)/C(=C\c2ccc4c(c2)OCO4)CCC3)cc1`, -0.081% (inactive). Then `O=C(C[C@H]1CC[C@H]2[C@@H](COC[C@H](O)CN2Cc2ccncc2)O1)NCC1CC1`, with -0.243% (inactive); and `COc1ccc(C2c3c(C)nn(-c4ccccc4)c3NC(=O)N2c2ccccc2)cc1` (centres undefined), with 42.9% (active). `COCC(=O)Nc1ccc2c(c1)OC[C@H](C)N(C(=O)COC)C[C@@H](C)[C@H](OC)CN(C)C2=O`: the activity (Tm shift, normalised) is 0.165% (inactive). Then `CS(=O)(=O)Nc1cccc(C2=NN(S(=O)(=O)c3ccccc3)C(c3cccs3)C2)c1` (centres undefined), with 0.242% (inactive); and `CO[C@H]1CN(C)C(=O)c2cc(NC(=O)C3CCC3)ccc2OC[C@H](C)N(Cc2nccs2)C[C@H]1C`, with -0.288% (inactive); and `CCCc1cn(CC[C@@H]2CC[C@@H](NC(=O)CCN3CCCCC3)[C@H](CO)O2)nn1`, with 0.083% (inactive). With `CCCC#Cc1ccc([C@H]2[C@H](CO)N3CCCCN(C(=O)c4ccc5c(c4)OCO5)C[C@@H]23)cc1`, the activity (Tm shift, normalised) is 0.555% (inactive). Consider `CCC(=O)N1C[C@@H](C)[C@H](OC)CN(C)C(=O)c2ccc(NC(=O)COC)cc2OC[C@@H]1C`, for which the activity (Tm shift, normalised) is 0.031% (inactive). For `COC(=O)C1=C(C)N(C)C(=O)NC1c1ccc([N+](=O)[O-])o1` (centres undefined), the activity (Tm shift, normalised) was 43.8% (active). Then `CCCNC(=O)N1CCC2(CC1)CN(C(=O)CN1CCOCC1)[C@H](CO)c1[nH]c3cc(OC)ccc3c12`, with -0.015% (inactive); and `Clc1ccc(C[n+]2cc(-c3ccccc3)n3c2CCC3)cc1`, with -0.249% (inactive).
